SUMO Mot1 rescue: SUMOylation pathway inhibition by Mot1-301 growth rescue. S. cerevisiae Mot1-301 growth rescue, ATP luminescence, 38.5C; percent above DMSO median, 100 means doubled. growth rescue, % at 18.8 µM. actives 1% (n = 320,000);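 active = every valid replicate shows activation above 250% relative to neutral control wells; inactive = the rest, any valid replicate at or below 250%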
aDG glyco up: alpha-DG glycosylation activation | activation, % at 10 µM | actives 0.22% (n = 360,000) | Pro5-aDG cells, alpha-DG glycosylation AlphaScreen (IIH6); 0% Pro5, 100% B10-LARGE cell signal;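 active = activation of at least 8% versus controls, or a plate z-score of at least 8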;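 note: Pro5 are CHO cells carrying HIG-tagged alpha-DG that lacks glycosylation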
MPTP block: inhibitors of mitochondrial permeability transition pore. isolated mouse mitochondria, Ca2+ swelling absorbance, 30 min. inhibition, % at 10 µM. actives 1.4% (n = 360,000);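 active = inhibition of 50% or more, scaled per plate between neutral and stimulator controls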
CR mimetic SO: caloric restriction mimetics inhibiting age-related superoxide in yeast. S. cerevisiae aged cells, superoxide DHE fluorescence; hits give low values. superoxide response (% of plate mean), % at 10 µM. actives 0.18% (n = 330,000). AID 2690;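 active = superoxide response under a set limit, about three screen SD below normal, cut at about 65% in these data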;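 note: yeast aged for seven days with compound at 30 °C before DHE staining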
H9c2 protect: myocardial damage modulation in H9c2 cells; H9c2 cardiomyocytes, H2O2 injury protection, ATPLite, 2 h; protection from H2O2 cell death, % at 20 µM; actives 0.63% (n = 360,000);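 active = compounds giving at least 50% protection of heart cells from peroxide-induced death in the single-dose screen, raw or plate-pattern-corrected value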
FAS-TE inh: FAS thioesterase (human) inhibition | inhibition, % at 15 µM | recombinant FAS-TE, OMFH fluorogenic substrate, fluorescence endpoint | actives 0.67% (n = 360,000) | AID 602261 | P49327;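 active = compounds whose normalised, plate-corrected inhibition of enzyme fluorescence in the single-dose primary screen is 50% or more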
Mot1 SUMO dose: SUMO pathway inhibitors in yeast Mot1-301 growth; growth activity, percent, % at 42 µM; S. cerevisiae Mot1-301 galactose growth, ATP luminescence, 24 h; -100 = growth of slx-deleted rescue strain; shares compounds with SUMO Mot1 rescue; 2,300 tested, under 10 active; AID 493004;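 active = Signal drops as the depositor expects, and the fitted half-maximal dose is no more than ten times the top valid tested dose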;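 note: more negative values mean stronger growth rescue toward the control strain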
Hits are given with their value. Most compounds without a hit are left out; they make up all but 3.8% or so of the library.

Results for COc1ccc(NC(=O)CSCC(=O)Nc2ccccc2C(=O)N2CCCCC2)cc1 ?
SUMO Mot1 rescue: inactive; aDG glyco up: inactive; MPTP block: inactive; CR mimetic SO: inactive; H9c2 protect: inactive; FAS-TE inh: inactive

Results for CCN(CC(=O)NCc1ccc(Cl)cc1)C(=O)/C=C/c1ccc(C#N)cc1 ?
SUMO Mot1 rescue: 821; aDG glyco up: inactive; MPTP block: inactive; CR mimetic SO: inactive; H9c2 protect: inactive; FAS-TE inh: inactive; Mot1 SUMO dose: inactive

What do the screens show for `Cc1ccc(N(CC(=O)Nc2cccc(C)c2)S(=O)(=O)c2cccc3nonc23)cc1`?
SUMO Mot1 rescue: 616; aDG glyco up: inactive; MPTP block: inactive; CR mimetic SO: inactive; H9c2 protect: inactive; FAS-TE inh: inactive; Mot1 SUMO dose: inactive

What do the screens show for `CCCN1CCN(CCCNC(=O)CCn2nc(-c3ccccc3)ccc2=O)CC1`?
SUMO Mot1 rescue: 565; aDG glyco up: inactive; MPTP block: inactive; CR mimetic SO: inactive; H9c2 protect: inactive; FAS-TE inh: inactive; Mot1 SUMO dose: inactive

What do the screens show for `CCC(=O)N1CCC2(CC1)Oc1ccc(Cl)cc1C(=O)C21CC(c2ccccc2)=NO1` (stereo not given)?
SUMO Mot1 rescue: inactive; aDG glyco up: inactive; MPTP block: inactive; CR mimetic SO: inactive; H9c2 protect: inactive; FAS-TE inh: inactive

Results for CC(C)(C)NC(=O)Nc1ccc(F)c(Cl)c1 ?
SUMO Mot1 rescue: inactive; aDG glyco up: inactive; MPTP block: inactive; CR mimetic SO: inactive; H9c2 protect: inactive; FAS-TE inh: inactive

What do the screens show for `COCCCNC(=O)c1cc(C(=O)c2c(-c3c(Cl)cccc3Cl)noc2C)c[nH]1`?
SUMO Mot1 rescue: active; aDG glyco up: inactive; MPTP block: inactive; CR mimetic SO: inactive; H9c2 protect: inactive; FAS-TE inh: inactive; Mot1 SUMO dose: inactive

How did CN(C)CCNC(=O)c1scc2c1CCCC2 do in these assays?
SUMO Mot1 rescue: 824.5; aDG glyco up: inactive; MPTP block: inactive; CR mimetic SO: inactive; H9c2 protect: inactive; FAS-TE inh: inactive; Mot1 SUMO dose: inactive

Results for O=C(NC1CCCCC1)c1ccc2snnc2c1 ?
SUMO Mot1 rescue: 529; aDG glyco up: inactive; MPTP block: inactive; CR mimetic SO: inactive; H9c2 protect: inactive; FAS-TE inh: inactive; Mot1 SUMO dose: inactive

Results for O=C(c1cccc(F)c1F)N1CCCc2ccccc21 ?
SUMO Mot1 rescue: inactive; aDG glyco up: inactive; MPTP block: inactive; CR mimetic SO: inactive; H9c2 protect: inactive; FAS-TE inh: inactive

How did CC(=O)Nc1cccc(OCC(O)Cn2c(C)nc3ccccc32)c1 (stereo not given) do in these assays?
SUMO Mot1 rescue: 655; aDG glyco up: inactive; MPTP block: inactive; CR mimetic SO: inactive; H9c2 protect: inactive; FAS-TE inh: inactive; Mot1 SUMO dose: inactive

What do the screens show for `O=C(c1cc(Cl)c(=O)n(Cc2ccc(Cl)cc2)c1)N1CCOCC1`?
SUMO Mot1 rescue: 657.8; aDG glyco up: inactive; MPTP block: inactive; CR mimetic SO: inactive; H9c2 protect: inactive; FAS-TE inh: inactive; Mot1 SUMO dose: inactive

What do the screens show for `Cc1cccc2cc(CN(CCN(C)C)C(=S)NCc3ccco3)c(=O)[nH]c12`?
SUMO Mot1 rescue: inactive; aDG glyco up: inactive; MPTP block: inactive; CR mimetic SO: inactive; H9c2 protect: inactive; FAS-TE inh: inactive

What do the screens show for `CCOC(=O)c1ccc(NC(=O)CSc2nnc(CC)o2)cc1`?
SUMO Mot1 rescue: inactive; aDG glyco up: inactive; MPTP block: inactive; CR mimetic SO: inactive; H9c2 protect: inactive; FAS-TE inh: inactive

Results for COc1ccc(NC(=O)CN2C(=O)c3ccccc3S2(=O)=O)cc1OC ?
SUMO Mot1 rescue: 404; aDG glyco up: inactive; MPTP block: inactive; CR mimetic SO: inactive; H9c2 protect: inactive; FAS-TE inh: inactive; Mot1 SUMO dose: inactive

How did O=C(Nc1ccc2ccccc2c1)N1CCCN(CCOc2ccccc2)CC1 do in these assays?
SUMO Mot1 rescue: 424.5; aDG glyco up: inactive; MPTP block: inactive; CR mimetic SO: inactive; H9c2 protect: inactive; FAS-TE inh: inactive; Mot1 SUMO dose: inactive

Results for CS(=O)(=O)N1CCC(Oc2ccccc2C(=O)N2CCNC(=O)C2)CC1 ?
SUMO Mot1 rescue: 401.2; aDG glyco up: inactive; MPTP block: inactive; CR mimetic SO: inactive; H9c2 protect: inactive; FAS-TE inh: inactive; Mot1 SUMO dose: inactive

How did CC(C)C[C@H]1CN(CCCC[C@@H]2CNC(=O)C(=O)N2CC2CCCCC2)C(=O)C(=O)N1CCc1ccc(O)cc1 do in these assays?
aDG glyco up: inactive; MPTP block: inactive; FAS-TE inh: inactive

What do the screens show for `Cc1ccc(S(=O)(=O)NCc2ccc(C(=O)N3CCN(c4ccccn4)CC3)cc2)cc1`?
SUMO Mot1 rescue: 662; aDG glyco up: inactive; MPTP block: inactive; CR mimetic SO: inactive; H9c2 protect: inactive; FAS-TE inh: inactive; Mot1 SUMO dose: inactive

How did CCOC(=O)N1CCC(Nc2nc3ccccc3n3nnnc23)CC1 do in these assays?
SUMO Mot1 rescue: 889; aDG glyco up: inactive; MPTP block: inactive; CR mimetic SO: inactive; H9c2 protect: inactive; FAS-TE inh: inactive; Mot1 SUMO dose: inactive

How did COc1ccc(CCN2CN(S(=O)(=O)c3ccc(C)cc3)c3nc4ccccc4nc32)cc1OC do in these assays?
SUMO Mot1 rescue: inactive; aDG glyco up: inactive; MPTP block: inactive; CR mimetic SO: inactive; H9c2 protect: inactive; FAS-TE inh: inactive

How did O=C(O)COc1ccc(Br)cc1/C=N\Nc1ccccn1 do in these assays?
SUMO Mot1 rescue: 425; aDG glyco up: inactive; MPTP block: inactive; CR mimetic SO: inactive; H9c2 protect: inactive; FAS-TE inh: inactive; Mot1 SUMO dose: inactive

Results for O=C(NCCN1CCN(Cc2ccc([N+](=O)[O-])cc2)CC1)C(=O)Nc1ccccc1 ?
SUMO Mot1 rescue: inactive; aDG glyco up: inactive; MPTP block: inactive; CR mimetic SO: inactive; H9c2 protect: inactive; FAS-TE inh: inactive

What do the screens show for `Cc1[nH]oc(=O)c1N=Nc1c(Cl)cccc1Cl`?
SUMO Mot1 rescue: 358; aDG glyco up: inactive; MPTP block: inactive; CR mimetic SO: inactive; H9c2 protect: inactive; FAS-TE inh: inactive; Mot1 SUMO dose: inactive

What do the screens show for `CS(=O)(=O)N(CC(=O)Nc1cccc([N+](=O)[O-])c1)c1ccccc1`?
SUMO Mot1 rescue: inactive; aDG glyco up: inactive; MPTP block: inactive; CR mimetic SO: inactive; H9c2 protect: inactive; FAS-TE inh: inactive

What do the screens show for `Cc1cc(C)c2nc(Nc3nc(-c4ccccc4)cc(=O)[nH]3)nc(C)c2c1`?
SUMO Mot1 rescue: inactive; aDG glyco up: inactive; MPTP block: inactive; CR mimetic SO: inactive; H9c2 protect: inactive; FAS-TE inh: inactive

How did CC1CN(C(=S)Nc2ccc(F)cc2F)CC(C)O1 (stereo not given) do in these assays?
SUMO Mot1 rescue: inactive; aDG glyco up: inactive; MPTP block: inactive; CR mimetic SO: inactive; H9c2 protect: inactive; FAS-TE inh: inactive

High-throughput results as filed in PubChem.
